Screens: PubChem BioAssay, National Center for Advancing Translational Sciences (NCATS)
In the library only some 10% were active in any assay of this set; here they are far more common.
FLuc inh-1: Firefly luciferase inhibition profiling of diverse chemical library using quantitative high-throughput screening | Luciferin 4-monooxygenase (Photinus pyralis), P08659 | purified P. pyralis luciferase, luminescence, biochemical | Potency, µM (titrated, usually from 115 µM), hits mostly inhibitors | hit rate 2.5% among 76,000 | AID 1347043, 2019; note: % is set by controls: 0 for no effect and ±100 for the full control effect; nearly all actives have a fitted effect of over 65% in size
Target sequence (P08659 whole entry, looked up): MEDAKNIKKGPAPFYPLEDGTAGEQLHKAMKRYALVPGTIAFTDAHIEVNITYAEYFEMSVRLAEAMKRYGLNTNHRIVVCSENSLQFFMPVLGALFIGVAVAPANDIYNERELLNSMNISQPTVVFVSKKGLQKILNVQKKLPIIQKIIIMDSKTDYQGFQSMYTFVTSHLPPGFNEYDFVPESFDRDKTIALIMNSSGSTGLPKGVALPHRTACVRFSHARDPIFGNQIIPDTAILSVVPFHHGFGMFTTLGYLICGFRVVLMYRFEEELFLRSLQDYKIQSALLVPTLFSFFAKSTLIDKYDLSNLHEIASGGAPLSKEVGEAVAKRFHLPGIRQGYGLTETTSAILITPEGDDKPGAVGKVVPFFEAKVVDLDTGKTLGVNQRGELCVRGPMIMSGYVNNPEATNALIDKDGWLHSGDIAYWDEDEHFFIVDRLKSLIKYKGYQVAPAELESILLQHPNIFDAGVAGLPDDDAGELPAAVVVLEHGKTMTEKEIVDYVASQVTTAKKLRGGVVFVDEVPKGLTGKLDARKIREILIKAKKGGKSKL
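Purified P. pyralis luciferase (10nM final) in 50mM Tris acetate pH 7.5, 10mM Mg acetate, 0.01% Tween-20, 0.05% BSA with 10uM D-luciferin and 10uM ATP. Compounds titrated qHTS. Luminescence imaged on CCD.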
3T3 cytotox: Cytotoxic Profiling in NIH 3T3 Cell Line of Diverse Libraries Using Quantitative High-Throughput Screening. Potency, µM (highest dose often 96.7 µM), without a hit: at the highest dose activity change, negative = cytotoxicity, most hits filed as inhibitors. AID 1345082, 2018. NIH 3T3 viability, CellTiter-Glo ATP luminescence, 48-72 h. hit rate 4.3% among 94,000; note: % is set by controls: 0 for no effect and ±100 for the full control effect; nearly all actives have a fitted effect of over 55% in size
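First NIH 3T3 cells are plated at 400 cells/well; next compound is pinned in; then plates incubate 48 or 72 hr at 37 °C; finally CellTiter-Glo is added and luminescence read after 10 min.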
hNpr1 antagonist: Natriuretic polypeptide receptor (hNpr1) antagonism - Primary qHTS; Atrial natriuretic peptide receptor 1 (Homo sapiens), P16066; AID 1347048, 2019; Potency, µM (highest dose often 46.3 µM), for inactives: at the top dose activity change, negative = inhibition, most hits filed as inhibitors; hit rate 1.6% among 76,000; HEK293 hNpr1 GloSensor cGMP, ANP-stimulated luminescence; calls by dose curve; note: % is set by controls: 0 for no effect and ±100 for the full control effect; nearly all actives have a fitted effect of over 60% in size
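Compound pre-incubated 30 min at room temperature on GloSensor-loaded HEK293 cells stably carrying hNpr1 and the pGS-40F cGMP biosensor. Stimulation uses hNppA at 0.1 nM final; luminescence is taken at baseline and 20 min post-agonist.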
GPT2 inhibitor: Primary qHTS assay for inhibitors of Glutamate pyruvate transaminase 2 (GPT2); Alanine aminotransferase 2 (Homo sapiens), Q8TD30; AID 1671188, 2021; Potency, µM (doses to about 57.7 µM), for the others: top-dose activity change, negative = inhibition, most hits filed as inhibitors; hit rate 0.25% among 100,000; Recombinant GPT2, coupled pyruvate oxidase/HRP Amplex Red fluorescence; note: % is set by controls: 0 for no effect and ±100 for the full control effect; nearly all actives have a fitted effect of over 60% in size
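Fluorescence read-out: pyruvate from GPT2 turnover coupled to pyruvate oxidase, HRP and Amplex Red (0.2mM ThPP, 0.2U/mL PO and HRP, 50uM Amplex final). Substrates 250uM a-KG, 2mM L-alanine; enzyme 10ng/uL; 30 min RT.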
HEK293 tox: Cytotoxic Profiling in HEK 293 Cell Line of Diverse Libraries Using Quantitative High-Throughput Screening; hit rate 6.6% among 94,000; Potency, µM (series often up to 115 µM), for inactives: top-dose activity change, negative = cytotoxicity, hits mostly inhibitors; HEK 293 viability, ATP luminescence (CellTiter-Glo), 48-72 h; note: % is set by controls: 0 for no effect and ±100 for the full control effect; nearly all actives have a fitted effect of over 60% in size
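CellTiter-Glo luminescence (cellular ATP) was read after 48 or 72 hr of compound exposure at 37 degree Celsius. Cells were HEK 293 plated at 250 cells/well.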
FLuc SDR -ATP: Firefly luciferase (FLuc-C-HiBiT) SDR gain of signal screen - without ATP | hit rate 7.8% among 1,300 | Purified FLuc-C-HiBiT, Nano-Glo HiBiT luminescence, no ATP | shares compounds with FLuc inh-1 | AID 1963318, 2024 | Potency, µM (doses to about 32.7 µM), for inactives: top-dose activation (signal gain), actives largely listed as activators; note: nearly all actives have a fitted effect of over 55% in size
FLuc SDR ATP: Firefly luciferase (FLuc-C-HiBiT) SDR gain of signal screen - plus ATP; shares compounds with FLuc inh-1; purified FLuc-C-HiBiT + ATP, HiBiT complementation luminescence; Potency, µM (series often up to 32.7 µM), inactives show top-dose activation (gain of signal), most hits filed as activators; hit rate 8.7% among 1,300;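 note: signal reports ligand binding via conformational change of the enzyme rather than luciferase catalysis; % of control where 0% means no effect; nearly all actives have a fitted effect of over 55% in size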
FLuc inh-2: Firefly luciferase (FLuc-C-HiBiT) enzymatic inhibition screen - Functional assay; shares compounds with FLuc inh-1; purified FLuc-C-HiBiT enzyme, luciferin luminescence; Potency, µM (top dose mostly 32.7 µM), for the others: at the top dose activity change, negative = inhibition, most hits filed as inhibitors; hit rate 42% among 1,300; AID 1963320, 2024; note: % is set by controls: 0 for no effect and ±100 for the full control effect; nearly all actives have a fitted effect of over 70% in size
Numbers without * were called inactive; [ ] = another dose, or the depositor's remark. Unless noted, calls come from the whole dose curve; as a rule, active = well fitted curve in the direction sought with a large enough effect; inconclusive = small, poorly fitted or top-dose-only effect, or another doubt; inactive = no such curve, though single readings can be large; an effect the other way counts as inactive or inconclusive. Potency is the fitted concentration of half-maximal effect.

`O=C(c1ccc(CSc2nc3ccncc3n2Cc2ccccc2F)cc1)N1CCCCC1` gave FLuc SDR -ATP 16%, FLuc SDR ATP 11% and FLuc inh-2 inconclusive.
Screening Cn1cc(CN2CCc3nc(C(=O)Nc4ccccc4)oc3CC2)cn1 returned FLuc SDR -ATP 23%[49.3 µM], FLuc SDR ATP 17%[49.3 µM] and FLuc inh-2 inconclusive.
Screening O=C(NCc1ccc(F)cc1Cl)C1CCN(C(=O)c2ncn3c2COC(c2ccccc2)C3)CC1 (configuration not stated) returned FLuc inh-1 13µM*, 3T3 cytotox inactive, hNpr1 antagonist -12%, GPT2 inhibitor -16%, HEK293 tox -2%, FLuc SDR -ATP 13%, FLuc SDR ATP inconclusive and FLuc inh-2 inconclusive.
Screening C[S+](=O)([O-])Nc1cccc(-c2cc3c(ccn3Cc3ccncc3)c(N3CCOCC3)n2)c1 returned FLuc inh-1 inactive, 3T3 cytotox inconclusive, hNpr1 antagonist -6%, GPT2 inhibitor inconclusive and HEK293 tox -22%.
`COc1cccc(-c2cc3c(=O)n(CC(O)c4ccccc4)ccn3n2)c1` (configuration not stated) gave FLuc inh-1 3.5µM*, 3T3 cytotox -29%, hNpr1 antagonist -30%, GPT2 inhibitor inactive and HEK293 tox 35µM*.
O=C(NC1C[C@H]2CC[C@@H](C1)N2C(=O)C1CCCCCC1)c1ccc(F)cc1 (some centres not stated) was read as 3T3 cytotox -18%, GPT2 inhibitor -3% and HEK293 tox -7%.
`O=C(O)CCn1ncc2cc(OCc3ccc(-c4ccncc4)cc3)ccc21` gave FLuc inh-1 inconclusive, 3T3 cytotox inconclusive, GPT2 inhibitor 4%[88.5 µM] and HEK293 tox -8%[172 µM].
`COc1ccccc1Nc1ccnc(N2CCCC(C(=O)NCCc3ccc(Cl)cc3)C2)n1` (configuration not stated) gave 3T3 cytotox inconclusive, GPT2 inhibitor -7% and HEK293 tox inconclusive.
O=C(NCCC1CCCCC1)c1c[nH]c2ncccc12 was read as FLuc inh-1 5.6µM*, 3T3 cytotox inconclusive, hNpr1 antagonist inconclusive, GPT2 inhibitor -26%[88.5 µM], HEK293 tox 71µM*, FLuc SDR -ATP inconclusive, FLuc SDR ATP 18%[49.3 µM] and FLuc inh-2 18µM*.
For C[C@H](C(=O)N(C)CCC#N)C1CC[C@@]2(C)Cc3sc(NC(=O)c4cccn4C)nc3[C@@H](C)[C@@H]2[C@H]1O (some centres not stated) the results were FLuc inh-1 5µM*, 3T3 cytotox inconclusive, hNpr1 antagonist inconclusive, GPT2 inhibitor -18%, HEK293 tox inconclusive, FLuc SDR -ATP 30%, FLuc SDR ATP inconclusive and FLuc inh-2 7µM*.
For C[S+](=O)([O-])NC1CCN(c2nccc(Nc3ccccc3Cl)n2)CC1 the results were 3T3 cytotox -27%, GPT2 inhibitor inactive and HEK293 tox -14%.
Oc1c(Br)cc(Br)cc1-c1nc2ccccc2s1 was read as FLuc SDR -ATP 10%, FLuc SDR ATP 8% and FLuc inh-2 inconclusive.
O=C1CCC2(C(=O)NCCc3ccccc3)CCCC=C2N1c1ccccc1 (configuration not stated) was read as FLuc inh-1 3.2µM*, 3T3 cytotox -14%, hNpr1 antagonist -23%, GPT2 inhibitor inactive, HEK293 tox inconclusive, FLuc SDR -ATP 11%, FLuc SDR ATP 20% and FLuc inh-2 inconclusive.
`CNC(=O)c1cc(C2CC2)nc2onc(C3CCN(C(C)=O)CC3)c12` gave 3T3 cytotox 2%[138 µM] and HEK293 tox inactive.
For CCNC(=O)N1CCCC(c2noc(COc3ccccc3F)n2)C1 (configuration not stated) the results were FLuc inh-1 35µM*, 3T3 cytotox -17%, hNpr1 antagonist 1%, GPT2 inhibitor inactive and HEK293 tox -4%.
Screening C[S+](=O)([O-])CCn1ncc2cc(OCc3cccc(-c4cccnc4)c3)ccc21 returned FLuc inh-1 5µM*, 3T3 cytotox inconclusive, hNpr1 antagonist 28µM*, GPT2 inhibitor -6%[88.5 µM], HEK293 tox 79µM*, FLuc SDR -ATP 23%[49.3 µM], FLuc SDR ATP inconclusive and FLuc inh-2 16µM*.
For Cc1cccc(S(=O)(=O)N2CCC3(C2)C(=O)N(C)c2ccccc23)c1 (configuration not stated) the results were FLuc inh-1 inactive, 3T3 cytotox -23%, hNpr1 antagonist -14%, GPT2 inhibitor 2% and HEK293 tox inconclusive.
Screening O=[S+]1([O-])c2cccnc2OC(COc2ccccc2)CN1Cc1ccc2c(c1)OCO2 (configuration not stated) returned 3T3 cytotox inconclusive, GPT2 inhibitor 3%[27.3 µM] and HEK293 tox inconclusive.
Screening CCCCCSc1nnc(-c2ccc(Br)cc2)o1 returned FLuc SDR -ATP 11%, FLuc SDR ATP 9% and FLuc inh-2 -6%.
For Cc1ccc(Cc2cn3cc(-c4ccccc4)nc3s2)cc1 the results were FLuc SDR -ATP inconclusive, FLuc SDR ATP inconclusive and FLuc inh-2 0.44µM*.
CN1CCCC2(CCN(C(=O)CCc3ccccc3O)C2)C1=O (configuration not stated) was read as FLuc inh-1 inactive, 3T3 cytotox 2%, hNpr1 antagonist 3%, GPT2 inhibitor 2%[11.5 µM] and HEK293 tox inactive.
Screening CCN(CC)Cc1ccc2c(c1)CN(C(=O)COCCOC)CCO2 returned 3T3 cytotox -1%, GPT2 inhibitor 0% and HEK293 tox inactive.
